The list is not random: actives were taken first. Their share in the collection is about 9.5%.
RE007 growth inh – qHTS Assay for Inhibitors of the HIV-1 protein Vpr; S. pombe RE007 Vpr strain, BacTiter-Glo ATP luminescence, 24 h; Potency, µM (highest dose often 92.2 µM), usual class: inhibitors; actives 0.21% (n = 360,000); active means well fitted falling curve with a large enough effect; inconclusive means small, poorly fitted or top-dose-only effect; inactive means no such curve, though single readings can be large or run the other way; further: nearly all actives have a fitted effect of over 50% in size
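Fission yeast strain RE007, carrying one chromosomally integrated HIV-1 vpr copy, was seeded at OD 0.01 in PMG+AL medium with 23 nL pinned compound. After 24 h at 30 °C and 99% humidity, viability was read by BacTiter-Glo luminescence.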
Pf growth 96h – Primary qHTS for delayed death inhibitors of the malarial parasite plastid, 96 hour incubation | P. falciparum luciferase reporter growth, 96 h | Potency, µM (top dose mostly 28.7 µM), most hits filed as inhibitors | actives 6.9% (n = 320,000) | AID 504834, 2011
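Infected RBCs, 2% Hct / 0.05% parasitemia final; luciferase-reporter P. falciparum; cpd 96 h, 37 C, 5% CO2; luciferase detection reagent; luminescence.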
NS1 function inh – qHTS Assay for Inhibitors of Influenza NS1 Protein Function | actives 0.4% (n = 270,000) | AID 2326, 2010 | Potency, µM (top dose mostly 46.1 µM); calls by dose curve; further: actives are rising curves; nearly all actives have a fitted effect of over 50% in size
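OD600 was taken as the measure of yeast growth restored by compound in an NS1-expressing S. cerevisiae strain. Cells had been washed out of glucose medium and diluted 1:100 into galactose -URA medium, pH 6.0.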
Pf growth 48h – Primary qHTS for delayed death inhibitors of the malarial parasite plastid, 48 hour incubation; Potency, µM (series often up to 28.7 µM), hits mostly inhibitors; P. falciparum luciferase growth in erythrocytes, 48 h; actives 5.9% (n = 310,000); AID 504832, 2011
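Cell-based growth assay: transgenic P. falciparum expressing firefly luciferase, cultured in red cells within RPMI 1640 containing 0.5% w/v Albumax, 24 mM bicarbonate and gentamycin. A drop in luciferase activity indicates inhibition.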
SARS PLP yeast – qHTS of Yeast-based Assay for SARS-CoV PLP; AID 485353, 2010; S. cerevisiae expressing SARS-CoV PLpro, growth rescue; actives 0.19% (n = 330,000); Potency, µM (top dose mostly 32.9 µM), hits mostly activators; calls by dose curve; further: nearly all actives have a fitted effect of over 55% in size
Large screens that a line does not name were inactive. Unless noted, the call rests on the fitted dose curve; in most records, active means well fitted inhibition curve with a large enough effect; inconclusive means small, poorly fitted or top-dose-only effect, or another doubt; inactive means no such curve, though single readings can be large or run the other way.

N#Cc1c(-c2ccccc2)nc(SCC(=O)N(c2ccccc2)c2ccccc2)[nH]c1=O	Pf growth 96h 13µM
COc1cc(-c2noc(C)c2C#Cc2ccc(N)cc2)cc(OC)c1OC	Pf growth 96h inconclusive
CCN1CCN(c2ccc(N3CCN(S(=O)(=O)c4cc([N+](=O)[O-])ccc4C)CC3)nn2)CC1	Pf growth 96h inconclusive, Pf growth 48h 10.4µM (no result: NS1 function inh)
CC(NC(=O)COC(=O)c1ccc(N(C)C)cc1)c1ccccc1 (stereo unspecified)	Pf growth 48h 12µM
CC1CN(C(=O)Cn2cc(S(=O)(=O)CC(=O)N(C)c3ccccc3)c3ccccc32)CC(C)O1 (stereo unspecified)	Pf growth 96h 13µM
COc1cccc(CNCCc2cccc(F)c2)c1OC	Pf growth 96h 4.15µM
Cc1ccc(S(=O)(=O)N2CCC(=O)N(C(COCc3cccc(Cl)c3)Cc3ccccc3)CC2)cc1 (stereo unspecified)	Pf growth 96h 10.4µM, Pf growth 48h 8.28µM
COc1ccccc1C(=O)NCc1ccccn1	none
CN1CCC(=C2c3ccccc3Sc3ccccc32)CC1	Pf growth 96h inconclusive, Pf growth 48h 4.3µM (no result: NS1 function inh, SARS PLP yeast)
Cc1ccc(/C=C2\CCCC3=C2NC(=S)NC3c2ccc(C)cc2)cc1 (stereo unspecified)	Pf growth 96h inconclusive, NS1 function inh inconclusive
O=C(O)c1cc(-c2ccc(-c3ccc(-c4cc(C(=O)O)c5cc(Cl)ccc5n4)cc3)cc2)nc2ccc(Cl)cc12	none (no result: RE007 growth inh, Pf growth 96h, Pf growth 48h, SARS PLP yeast)
C#CCOCCOCCOCCNc1nc(N2CCN(C(=O)[C@H](Cc3ccc(O)cc3)n3cc([C@@H](N)C(C)CC)nn3)CC2)nc(N2CCN(C(=O)[C@H](Cc3cc4ccccc4[nH]3)n3cc([C@@H](N)C(C)CC)nn3)CC2)n1 (stereo partly specified)	Pf growth 96h inconclusive, Pf growth 48h inconclusive
CCOc1ccc2nc(NC(=O)C3CCN(S(=O)(=O)c4cnc[nH]4)CC3)sc2c1	Pf growth 96h inconclusive, SARS PLP yeast inconclusive (no result: Pf growth 48h)
S=C(Sc1ccc(Cl)cc1)Sc1ccc(Cl)cc1	Pf growth 96h inconclusive, Pf growth 48h 6.57µM (no result: RE007 growth inh)
CC(=O)N1c2ccc(S(=O)(=O)N3CCC(C(=O)NCc4ccc(Cl)cc4)CC3)cc2CC1C (stereo unspecified)	Pf growth 48h 9.3µM
Cc1ccc([N+](=O)[O-])cc1Nc1nc(N2CCCC2)nc(N2CCCC2)n1	none
O=C(c1ccccc1F)N1CCN(S(=O)(=O)c2ccc(S(=O)(=O)N3CCCCCC3)cc2)CC1	Pf growth 48h 12µM
CCc1c(C)nc(N2CCN(c3ccc(Cl)cc3)CC2)[nH]c1=O	none
COc1ccc(/C=C/C2=CCN(C)CC2)cc1	none
O=C(NCC1CCN(c2ccc(S(=O)(=O)N3CCOCC3)cc2)CC1)c1cccc(Cl)c1	Pf growth 96h 12µM (no result: Pf growth 48h)
CN1CCN(C(=O)CCCN2C(=O)/C(=C/c3ccccc3)SC2=S)CC1	Pf growth 96h inconclusive, Pf growth 48h inconclusive
CC1CCC(N2CCN(C(=O)c3ccccc3F)CC2)CC1 (stereo unspecified)	Pf growth 96h 12µM
COC(=O)[C@]1(CC(C)C)N[C@H](c2ccc(-c3ccc(Cl)c(Cl)c3)cc2)[C@@H]2C(=O)N(C)C(=O)[C@@H]21	Pf growth 96h 4.7µM, Pf growth 48h 7.4µM (no result: NS1 function inh)
COC(=O)c1c(NC(=O)C2CC2)sc(C(=O)Nc2ccccc2)c1C	none (no result: NS1 function inh)
CN(C)c1ccc(C2CC(=O)C=C(Nc3ccccc3N)C2)cc1 (stereo unspecified)	none
COc1ccccc1Nc1nc(N)nc(CN2CCC(Cc3ccccc3)CC2)n1	Pf growth 48h inconclusive
Cn1c(N)c(C(=O)COC(=O)c2ccccc2C(=O)c2ccccc2)c(=O)n(C)c1=O	Pf growth 48h 13µM (no result: NS1 function inh)
Nc1c(N(Cc2ccccc2)C(=O)COc2ccc(F)cc2Cl)c(=O)[nH]c(=O)n1Cc1ccccc1	none (no result: Pf growth 96h, NS1 function inh, Pf growth 48h)
Cc1cccc([C@@H]2[C@@H]3C(=O)N(Cc4ccccc4)C(=O)[C@@H]3[C@]3(C)C(=O)N(c4cccc(F)c4)C(=O)N23)c1	Pf growth 96h inconclusive, Pf growth 48h 10µM (no result: NS1 function inh)
CCOC(=O)N1CCN(c2ccc(S(=O)(=O)N3CCC(C)CC3)cc2[N+](=O)[O-])CC1	Pf growth 96h 9.3µM, Pf growth 48h 10µM (no result: NS1 function inh)
COc1ccc(C(C(=O)Nc2ccc3c(c2)OCO3)N(C)C(=O)Cc2c[nH]c3ccccc23)cc1 (stereo unspecified)	Pf growth 96h inconclusive, NS1 function inh inconclusive, Pf growth 48h inconclusive
COc1cc(C2C(C#N)=C(C)NC(C)=C2C#N)cc(OC)c1OC	Pf growth 96h 12µM, Pf growth 48h 9.3µM
COc1cccc(N2CCN(Cc3nc(N)nc(Nc4ccccc4OC)n3)CC2)c1	Pf growth 96h 0.33µM, Pf growth 48h inconclusive
Cc1ccc2nc(-c3cccnc3)c(NC3CCCCC3)n2c1	Pf growth 48h inconclusive
CN(c1ccccc1)S(=O)(=O)c1nnc(NC(=O)c2ccco2)s1	Pf growth 96h 3.7µM
CCc1nc(Nc2ccc(N3CCN(C(C)=O)CC3)cc2)c2oc3ccccc3c2n1	Pf growth 48h 10µM
CCOc1ccccc1-n1c(SC(C)C(=O)NCC2CCCO2)nc2ccccc2c1=O (stereo unspecified)	Pf growth 96h inconclusive, Pf growth 48h inconclusive (no result: NS1 function inh)
COc1cc(OC)cc(C(=O)Nc2ccc(N3CCN(C(=O)c4cccs4)CC3)cc2)c1	Pf growth 48h inconclusive
CC(C)C(C)(C#N)NC(=O)CSc1nnc(-c2ccncc2)n1Cc1ccccc1 (stereo unspecified)	Pf growth 96h 3.7µM, Pf growth 48h inconclusive
CCOC(=O)/C(C#N)=C/c1c(N2CCN(c3ccc(OC)cc3)CC2)nc2c(C)cccn2c1=O	Pf growth 96h 12µM, Pf growth 48h 9.3µM
O=C(CCC(=O)N1CCOc2ccccc21)NCCc1ccccc1	Pf growth 96h 14.7µM
COC(=O)COc1c(/C=C\c2nc(O)c([N+](=O)[O-])c(=O)[nH]2)cccc1OC	Pf growth 96h inconclusive, Pf growth 48h inconclusive
CC(=O)N1c2ccc(S(=O)(=O)NCC3CCC(C(=O)Nc4cc(C)ccn4)CC3)cc2CC1C (stereo unspecified)	Pf growth 96h inconclusive, Pf growth 48h inconclusive
Cc1nc(NCc2ccc3c(c2)OCO3)c2nnn(Cc3ccccc3)c2n1	Pf growth 96h 12µM
Cc1nc2c(C)cccn2c(=O)c1NC(=O)c1ccc2c(c1)OCO2	none (no result: NS1 function inh)
CC(C)(C)n1nnnc1C(c1ccccn1)N(Cc1ccccc1)Cc1ccc(Cl)cc1 (stereo unspecified)	Pf growth 96h 1.47µM, Pf growth 48h 11.7µM (no result: SARS PLP yeast)
Clc1ccc(-c2noc(CN3CCOCC3)n2)cc1	none
C/C(=N\NC(=O)C(c1ccccc1)c1ccccc1)c1ccccn1	Pf growth 96h 2.3µM, Pf growth 48h 2.3µM
COc1cccc(CNC(=O)CN2C(=O)CSc3ccc(S(=O)(=O)N4CCCCC4)cc32)c1	Pf growth 96h inconclusive, Pf growth 48h inconclusive
CC(C)Sc1nc2sccc2c(=O)n1-c1ccccc1	Pf growth 96h inconclusive
CCN(CC(=O)NC1CCS(=O)(=O)C1)Cc1nc2c(Br)cc(Br)cc2c(=O)[nH]1 (stereo unspecified)	none (no result: NS1 function inh)
O=C(CSc1nnc2c(n1)[nH]c1ccc(F)cc12)N1CCOCC1	none
CCN(CCn1cccn1)C(=O)C1CCC(=O)N(CCN2CCOCC2)C1 (stereo unspecified)	none
CCc1cc2c(=O)c(-c3nc(C)cs3)c(CCCC(=O)O)oc2cc1O	Pf growth 96h 9.3µM
CCOC(=O)Cc1csc(NS(=O)(=O)c2ccc([N+](=O)[O-])cc2)n1	Pf growth 96h inconclusive
COc1cc2oc(-c3ccc(O)cc3)cc(=O)c2c(OC)c1O	Pf growth 96h inconclusive, Pf growth 48h inconclusive (no result: RE007 growth inh)
CCCOCC(O)CC(Cc1ccccc1)C(=O)NN (stereo unspecified)	none
